Measurements published in ChEMBL document CHEMBL3988442, “University of Dundee, Small-Polar-MMV Screening Library” (2021).
About 300 (0.45%) of roughly 67,000 compounds showed an effect of 50% or more. Shown is part of a subset that was picked to be rich in strong results.

What follows are compounds tested against Polyketide synthase Pks13 (Mycobacterium tuberculosis (strain ATCC 25618 / H37Rv)) (UniProt I6X8D2) (assay: Mycobacterium tuberculosis Polyketide synthase 13 Thioesterase (PKS13)). Conditions: 30 µM.
Type: functional
Design: scale not given: in the data most compounds retested in dose-response had high values

Sequence of Polyketide synthase Pks13 (Mycobacterium tuberculosis (strain ATCC 25618 / H37Rv)) (I6X8D2 whole entry): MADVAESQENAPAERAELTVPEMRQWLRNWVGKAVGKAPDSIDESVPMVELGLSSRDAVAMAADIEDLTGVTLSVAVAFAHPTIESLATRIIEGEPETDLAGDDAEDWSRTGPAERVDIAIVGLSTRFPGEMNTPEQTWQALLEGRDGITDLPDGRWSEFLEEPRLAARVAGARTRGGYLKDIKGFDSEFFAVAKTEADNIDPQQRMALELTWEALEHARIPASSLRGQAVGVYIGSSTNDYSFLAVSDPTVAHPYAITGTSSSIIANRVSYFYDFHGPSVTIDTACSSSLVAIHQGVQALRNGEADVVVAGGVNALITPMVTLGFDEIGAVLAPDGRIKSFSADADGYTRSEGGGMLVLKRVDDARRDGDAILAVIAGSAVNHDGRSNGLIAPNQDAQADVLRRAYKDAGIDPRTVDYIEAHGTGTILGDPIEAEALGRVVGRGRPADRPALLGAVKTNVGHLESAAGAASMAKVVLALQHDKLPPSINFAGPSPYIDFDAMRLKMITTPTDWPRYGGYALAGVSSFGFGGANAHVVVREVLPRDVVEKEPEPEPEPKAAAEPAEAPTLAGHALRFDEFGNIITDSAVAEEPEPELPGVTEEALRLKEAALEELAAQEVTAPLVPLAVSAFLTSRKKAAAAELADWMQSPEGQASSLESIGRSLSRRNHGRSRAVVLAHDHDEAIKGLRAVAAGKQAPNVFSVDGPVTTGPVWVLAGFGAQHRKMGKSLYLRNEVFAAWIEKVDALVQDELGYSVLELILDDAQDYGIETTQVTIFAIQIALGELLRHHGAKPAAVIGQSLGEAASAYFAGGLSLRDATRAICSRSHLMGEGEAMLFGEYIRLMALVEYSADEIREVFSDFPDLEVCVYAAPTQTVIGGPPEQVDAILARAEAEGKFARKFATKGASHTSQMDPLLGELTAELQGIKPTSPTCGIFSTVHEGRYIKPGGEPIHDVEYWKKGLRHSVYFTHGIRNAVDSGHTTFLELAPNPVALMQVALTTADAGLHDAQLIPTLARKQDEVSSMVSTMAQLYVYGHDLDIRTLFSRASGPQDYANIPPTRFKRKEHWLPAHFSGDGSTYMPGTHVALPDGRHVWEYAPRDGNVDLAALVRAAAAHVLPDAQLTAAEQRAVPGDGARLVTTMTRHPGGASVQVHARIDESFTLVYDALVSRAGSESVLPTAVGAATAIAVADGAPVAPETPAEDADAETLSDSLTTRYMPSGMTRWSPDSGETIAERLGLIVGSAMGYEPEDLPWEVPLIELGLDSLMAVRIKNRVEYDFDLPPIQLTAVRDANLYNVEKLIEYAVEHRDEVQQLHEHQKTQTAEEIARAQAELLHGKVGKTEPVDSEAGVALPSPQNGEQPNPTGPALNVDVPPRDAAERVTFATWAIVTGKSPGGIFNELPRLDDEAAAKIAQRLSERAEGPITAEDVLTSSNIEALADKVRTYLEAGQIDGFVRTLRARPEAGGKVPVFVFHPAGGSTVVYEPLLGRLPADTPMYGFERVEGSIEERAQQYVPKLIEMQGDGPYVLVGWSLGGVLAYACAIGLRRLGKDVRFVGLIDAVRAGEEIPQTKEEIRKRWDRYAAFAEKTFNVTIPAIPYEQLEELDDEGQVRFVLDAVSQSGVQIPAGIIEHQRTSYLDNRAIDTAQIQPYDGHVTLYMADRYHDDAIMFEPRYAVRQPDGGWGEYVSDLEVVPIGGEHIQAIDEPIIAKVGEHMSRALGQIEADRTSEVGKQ

Compared with Cc1c(C(=O)N2CCOCC2)nnn1-c1ccc2ncccc2c1, Cc1c(C(=O)N2CCC2)nnn1-c1ccc2ncccc2c1 is lower in Percent Effect: 67.3% for the first, -7.58% for the second.

Compared with Cc1c(C(=O)N2CCS(=O)(=O)CC2)nnn1-c1ccc2ncccc2c1, COc1ccc(C(=O)N2CC[C@@H]3[C@H](CC2)N(C)CCS3(=O)=O)cc1 is higher in Percent Effect: -29.1% for the first, -17.1% for the second.

Going from CCS(=O)(=O)N1C[C@H]2CC[C@](O)(c3ccc(C)cc3)[C@H]2C1 to Cc1ccc(CS(=O)(=O)N2CC[C@H]3[C@H]2CCN3C)cc1, the Percent Effect rises from 8.05% to 37.1%.

Compared with Cn1nc(C2CCCN(Cc3ccccc3)C2)c2nccnc21 (centres undefined), Cn1nc(C2CCCN(Cc3cccs3)C2)c2nccnc21 (centres undefined) is higher in Percent Effect: 3.08% for the first, 13% for the second.

First: Cc1ccc(CN2CCCC(c3nn(C)c4nccnc34)C2)s1 (centres undefined)
Second: Cc1cc(CN2CC[C@H]3C(=O)N(c4ccsc4)CCO[C@H]3C2)no1
The Percent Effect of the first is higher: 115% for the first, -5.2% for the second.

Compared with Cc1csc([C@H]2C[C@@H]3CCN(C(=O)c4cnccn4)C[C@H]3O2)n1, COc1ncccc1C(=O)N1CC[C@H]2C[C@@H](C)O[C@@H]2C1 is higher in Percent Effect: -30.8% for the first, -30.1% for the second.

Going from CCn1cc(-c2cc(-c3cc(CC(=O)O)cs3)nc(N)c2C#N)c(C)n1 to CCn1cc(-c2cc(-c3cc(CN(C)C)cs3)nc(N)c2C#N)c(C)n1, the Percent Effect rises from -51.8% to 76.9%.

First: Cc1nn(C)c(C)c1-c1cc(-c2cc(CC(=O)O)cs2)nc(N)c1C#N
Second: Cc1ccc2nc(-c3cnc(N)nc3)cc(C(=O)N(C)C)c2c1
The Percent Effect of the first is higher: 47.9% for the first, 1.85% for the second.

Compared with COCCN1C[C@H]2CN(Cc3cccc(OC(F)(F)F)c3)CCN2C1=O, COCCN1C[C@H]2[C@@H](C1)N(C(=O)COc1ccccc1)CC[C@H]2OC is higher in Percent Effect: -30.8% for the first, -22.6% for the second.

Going from Cc1cc(CNC(=O)[C@H]2CCCCN2C(=O)OC(C)(C)C)on1 to Cc1ccc(CNC(=O)C2CCCCN2C(=O)OC(C)(C)C)cn1 (centres undefined), the Percent Effect rises from -8.92% to 56.8%.

Going from CC(C)(C)OC(=O)N1CCCCC1C(=O)NCc1cc[nH]n1 (centres undefined) to Cc1ccc(NC(=O)c2nc3c(s2)CCCN3C(=O)C2CC2)cn1, the Percent Effect rises from -18.2% to 56.3%.

Going from COc1cc(N2C[C@@H]3COC[C@]3(COCc3cccc(C)n3)C2)ncn1 to Cc1cccc(CN2C[C@@H]3COC[C@]3(CNC(=O)N3CCCC3)C2)n1, the Percent Effect rises from -18.9% to -7.01%.

Going from COc1ccc2nc(C[C@@H]3C[C@@H](C(C)C)[C@H](CN(C)C)C=C3C)[nH]c2n1 to COc1ccc2nc(C[C@@H]3C[C@@H](C(C)C)[C@H](CN)C=C3C)[nH]c2n1, the Percent Effect rises from -71.1% to 56.2%.

Going from COc1ccc2[nH]c(C[C@@H]3C[C@@H](C(C)C)[C@H](CN(C)C)C=C3C)nc2c1 to COc1ccc2c(C(=O)N(C)C)cc(-c3cnc(N)nc3)nc2c1, the Percent Effect rises from 1.51% to 75.3%.

First: CCn1nc(C)cc1C(=O)N1C[C@@H]2C[C@@H](c3nnc(C)[nH]3)O[C@@H]2C1
Second: Cc1ccc(-c2nnc([C@H]3CCN(C4CCC4)C3)o2)cc1
The Percent Effect of the first is lower: -31.5% for the first, 11.8% for the second.

Compared with CN(C)C(=O)c1cc(-c2cnc(N)nc2)nc2cc(F)ccc12, N#Cc1cc(C#N)c(SCC(=O)NCc2ccc(F)cc2)nc1N is higher in Percent Effect: -19.1% for the first, -6.72% for the second.

Compared with Fc1cccc(CN2C[C@@H]3CN(c4ncccn4)C[C@@H]3C2)c1, c1ccc(NC[C@@H]2CCC[C@@H]3CN(Cc4cccnc4)C[C@@H]32)nc1 is lower in Percent Effect: -4.52% for the first, -17.4% for the second.

Going from Cn1c(Cn2ncc(N3CCCC3)cc2=O)nc2ccccc21 to Cn1c(Cn2ncc(N3CCCCC3)cc2=O)nc2ccccc21, the Percent Effect rises from -18.2% to 91%.

First: CN(C)c1cnn(Cc2nc3ccccc3n2C)c(=O)c1
Second: CN(C)C[C@]12COC[C@H]1CN(Cc1ccc3ccccc3n1)C2
The Percent Effect of the first is lower: -19.4% for the first, -18.2% for the second.

Going from CCOc1ccc2nc(CN3CCC(CN)C3)ccc2c1 (centres undefined) to CCOc1ccc2nc(CN3CCOC(CN)C3)ccc2c1 (centres undefined), the Percent Effect rises from -11.4% to 70.3%.

Going from CCOc1ccc2nc(CN3CCC(CNC(C)=O)C3)ccc2c1 (centres undefined) to CC(=O)N1C[C@@H](c2ccsc2)[C@@H]2CN(Cc3ccccc3Cl)CC[C@@H]21, the Percent Effect rises from -18.1% to 9.76%.

First: Oc1cccc(CN2C[C@H]3CC[C@@H]2CN(Cc2ccc(F)cc2)C3)c1
Second: c1ccc(-c2cc(CN3C[C@@H]4CC[C@H](C3)N(CC3CCC3)C4)on2)cc1
The Percent Effect of the first is higher: -36.6% for the first, -48.3% for the second.

First: CN(C)c1ccc(-c2nnc([C@H]3CCN(C4CCCCC4)C3)o2)cc1
Second: Clc1ccc(-c2nnc([C@H]3CCN(C4CCCCC4)C3)o2)cc1
The Percent Effect of the first is higher: 58.9% for the first, -3.49% for the second.

Going from O=C(c1ccccc1)N1C[C@@H]2CC[C@H](C1)N(C(=O)CN1CCOCC1)C2 to CSc1ncccc1C(=O)N1C[C@H]2CC[C@@H]1CN(c1cnccn1)C2, the Percent Effect rises from -38.5% to -2.08%.

Going from N#Cc1cc(C#N)c(SCCC(=O)Nc2ccc(F)cc2)nc1N to N#Cc1cc(C#N)c(SCC(=O)Nc2ccc(F)cc2)nc1N, the Percent Effect rises from -20.2% to 65.2%.

Going from C=Cn1ncc(CN2C[C@@H]3C[C@@H](O)CN3C[C@@H]2Cc2ccccc2)c1C to Cc1cnn(CCNCC(=O)NCCOc2ccccc2)c1, the Percent Effect falls from -6.39% to -11.4%.

Going from O=C(Nc1cnc(N2CCOCC2)nc1)c1ccc(C(F)(F)F)cc1 to O=S(=O)(Nc1cnc(N2CCOCC2)nc1)c1ccc(C(F)(F)F)cc1, the Percent Effect falls from 106% to -20.2%.

Compared with COCC(=O)Nc1cnc(N2CCOCC2)nc1, COc1ccc(NC(C)C(=O)N2CCN(c3ncccn3)CC2)cn1 (centres undefined) is higher in Percent Effect: -16% for the first, 4.94% for the second.

Going from Cc1ccc(CN2CC[C@H]3OCC[C@@H](C(=O)N4CCCCO4)[C@@H]3C2)o1 to O=C(O)c1ccc2ccc(N3CCN(CC4CC4)CC3)n2c1, the Percent Effect falls from 16.9% to 9.49%.

Going from CN(C)C[C@H]1OC[C@@H]2CN(C(=O)NCc3cccnc3)CC[C@@H]21 to CC[C@H]1CN2CC[C@H]1C[C@@H]2CNC(=O)Nc1cccc(C(F)(F)F)c1, the Percent Effect falls from 1.8% to -29.8%.

First: COc1ccc(NC(C)C(=O)N2CCCC2)cn1 (centres undefined)
Second: COc1ccc(NC(C)C(=O)N2CCN(c3ccccc3)CC2)cn1 (centres undefined)
The Percent Effect of the first is higher: 67.9% for the first, 31.4% for the second.

Going from CC(C)c1noc(CN(CCC2CCCCC2)CC(N)=O)n1 to CCc1noc(CN(CCC2CCCCC2)CC(N)=O)n1, the Percent Effect rises from -4.56% to 6.76%.

Going from CC(C)(C)c1nc(CN(CCC2CCCCC2)CC(N)=O)no1 to Cc1cnn(CC(C)NCC(=O)NCCc2cccs2)c1 (centres undefined), the Percent Effect falls from 57.2% to -15.2%.

Compared with CC(=O)N1CCCc2sc(C(=O)Nc3ccc(C)nc3)nc21, Cc1ccc(NC(=O)c2nc3c(s2)CCCN3C(C)C)cn1 is higher in Percent Effect: -22.2% for the first, -9.2% for the second.

Cc1cnn(CC(C)NCC(=O)NCCOc2ccccc2)c1 (centres undefined) gave a Percent Effect of 95.2%.
